The values that follow come from the supplement of paper PMC10037445.

Test [1] concerns RAW-Dual. In words: NF-kB SEAP reporter activity, fold change vs agonist alone; cytotoxicity flag (confluency mask): not cytotoxic; higher = enhanced NF-kB activity. The method in brief: (§1)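 RAW-Dual macrophages (50,000 cells/well in DMEM, 384-well plates) received 50 nL of library stock by pin tool, then a PRR agonist 1 h later, and were kept at 37 °C, 5% CO2. After 20 hours, supernatant was read for IRF by QuantiLuc luminescence and for NF-κB by QuantiBlue absorbance at 620 nm. Reporter activity is fold change over agonist-alone wells. Cytotoxic wells had IncuCyte confluency below 70% of agonist controls in both mask sets.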

In test [2] the test system is RAW-Dual. Description: NF-kB SEAP reporter activity, fold change vs agonist alone; higher = enhanced NF-kB activity. In short, it runs like this:
as §1

In test [3] the test system is RAW-Dual. Description: NF-kB SEAP reporter activity, fold change vs agonist alone; cytotoxicity flag (confluency mask): cytotoxic (confluency <70% of control); higher = enhanced NF-kB activity. In short, it runs like this:
as §1

The mark [4] stands for this setting: agonist: ODN 1826 (TLR9) 0.5 ug/mL.
Setting [5] is: agonist: Pam2CSK4 (TLR2/6) 0.1 ug/mL.
[6] abbreviates: agonist: Pam3CSK4 (TLR2/1) 0.1 ug/mL.
[7] abbreviates: library stock concentration (final ~1000-fold dilution): 10 mM, cytotoxicity flag (confluency mask): not cytotoxic, agonist: Imiquimod (TLR7) […].
Setting [8] is: library stock concentration (final ~1000-fold dilution): 10 mM, cytotoxicity flag (confluency mask): not cytotoxic, agonist: MPLA (TLR4) […].
[9] abbreviates: library stock concentration (final ~1000-fold dilution): 10 mM, cytotoxicity flag (confluency mask): cytotoxic (confluency <70% of control), agonist: Imiquimod (TLR7) […].
[10] abbreviates: library stock concentration (final ~1000-fold dilution): 10 mM, cytotoxicity flag (confluency mask): cytotoxic (confluency <70% of control), agonist: MPLA (TLR4) […].

Whole data set: some 2,900 compounds, median “NF-kB SEAP reporter activity, fold change vs agonist alone” near 0.99, cut for the highest 2% near 2.6. The entries come from a sample that favours the highest values as a whole.

As to `COC1/C=C/OC2(C)Oc3c(C)c(O)c4c(O)c(c(/C=N/N5CCN(C6CCCC6)CC5)c(O)c4c3C2=O)NC(=O)/C(C)=C/C=C/C(C)C(O)C(C)C(O)C(C)C(OC(C)=O)C1C` (stereo not given) (library stock concentration (final ~1000-fold dilution): 10 mM), the “NF-kB SEAP reporter activity” value with RAW-Dual [1] (agonist: LPS (TLR4) 0.1 ug/mL) was determined as 1.56; with RAW-Dual [1] (setting [4]), 0.892; with RAW-Dual [1] (setting [5]), 0.643; with RAW-Dual [1] (setting [6]), 0.742.
With `COC1/C=C/OC2(C)Oc3c(C)c(O)c4c(O)c(c(/C=N/N5CCN(C6CCCC6)CC5)c(O)c4c3C2=O)NC(=O)/C(C)=C/C=C/C(C)C(O)C(C)C(O)C(C)C(OC(C)=O)C1C` (stereo not given), the “NF-kB SEAP reporter activity” value stood at 1.11 in the test with RAW-Dual [2] (setting [7]) and 0.969 with RAW-Dual [2] (setting [8]).
With `O=C(O)CC[C@@H](O)C(=O)O` (library stock concentration (final ~1000-fold dilution): 10 mM water), the “NF-kB SEAP reporter activity” value amounted to 1.44 with RAW-Dual [1] (agonist: LPS (TLR4) 0.1 ug/mL), 1.16 in the test on RAW-Dual [1] (setting [4]), 1.17 in the test on RAW-Dual [1] (setting [5]) and 1.12 with RAW-Dual [1] (setting [6]).
In the case of `O=C(O)CC[C@@H](O)C(=O)O`, the “NF-kB SEAP reporter activity” value amounted to 0.93 with RAW-Dual [2] (library stock concentration (final ~1000-fold dilution): 10 mM water, cytotoxicity flag (confluency mask): not cytotoxic, agonist: Imiquimod (TLR7) […]) and 1.07 in the test with RAW-Dual [2] (library stock concentration (final ~1000-fold dilution): 10 mM water, cytotoxicity flag (confluency mask): not cytotoxic, agonist: MPLA (TLR4) […]).
Turning to `CC1(C)OCC(COC(=O)CCc2ccc(OCC(O)CNCCNC(=O)N3CCOCC3)cc2)O1.Cl` (stereo not given) (library stock concentration (final ~1000-fold dilution): 10 mM), the “NF-kB SEAP reporter activity” value stood at 0.799 with RAW-Dual [1] (agonist: LPS (TLR4) 0.1 ug/mL), 0.908 in the test on RAW-Dual [1] (setting [4]), 1.04 in the test with RAW-Dual [1] (setting [5]) and 0.926 in the test with RAW-Dual [1] (setting [6]).
In the case of `CC1(C)OCC(COC(=O)CCc2ccc(OCC(O)CNCCNC(=O)N3CCOCC3)cc2)O1.Cl` (stereo not given), the “NF-kB SEAP reporter activity” value in the test on RAW-Dual [2] (setting [7]) was determined as 0.97; with RAW-Dual [2] (setting [8]), 1.01.
As to `CC(C)(C)OC(=O)Nc1ccc(-c2cc(C(=O)NCCCCCCC(=O)NO)no2)cc1` (library stock concentration (final ~1000-fold dilution): 10 mM), the “NF-kB SEAP reporter activity” value in the test on RAW-Dual [3] (agonist: LPS (TLR4) 0.1 ug/mL) amounted to 6.9; with RAW-Dual [3] (setting [4]), 1.11; in the test on RAW-Dual [3] (setting [5]), 1.33; in the test on RAW-Dual [3] (setting [6]), 1.21.
For `CC(C)(C)OC(=O)Nc1ccc(-c2cc(C(=O)NCCCCCCC(=O)NO)no2)cc1`, the entries for the “NF-kB SEAP reporter activity” value in the test with RAW-Dual [2] (setting [9]) and in the test with RAW-Dual [2] (setting [10]) were 0.912 and 1.81, respectively.
On to `CC(C)C1C(=O)NC(CCCNC(=N)N)C(=O)NCC(=O)NC(CC(=O)O)C(=O)NC(Cc2ccccc2)C(=O)N1C.O=C(O)C(F)(F)F` (stereo not given) (library stock concentration (final ~1000-fold dilution): 10 mM), for which the “NF-kB SEAP reporter activity” value with RAW-Dual [1] (agonist: LPS (TLR4) 0.1 ug/mL) stood at 0.99; with RAW-Dual [1] (setting [4]), 1.01; in the test with RAW-Dual [1] (setting [5]) it was 0.985; in the test on RAW-Dual [1] (setting [6]), 0.921.
Regarding `CC(C)C1C(=O)NC(CCCNC(=N)N)C(=O)NCC(=O)NC(CC(=O)O)C(=O)NC(Cc2ccccc2)C(=O)N1C.O=C(O)C(F)(F)F` (stereo not given), the figures for the “NF-kB SEAP reporter activity” value with RAW-Dual [2] (setting [7]) and in the test with RAW-Dual [2] (setting [8]) were 0.977 and 1.11, respectively.
On the same counts, the results for `CC(=O)OC1(C(C)=O)CCC2C3C=C(C)C4=CC(=O)CCC4(C)C3CCC21C` (stereo not given) are 1.21 and 1.14.
`CC(=O)OC1(C(C)=O)CCC2C3C=C(C)C4=CC(=O)CCC4(C)C3CCC21C` (stereo not given) (library stock concentration (final ~1000-fold dilution): 10 mM): the “NF-kB SEAP reporter activity” value is 0.908 with RAW-Dual [1] (agonist: LPS (TLR4) 0.1 ug/mL), 1.22 with RAW-Dual [1] (setting [4]), 1.13 in the test on RAW-Dual [1] (setting [5]) and 1.27 with RAW-Dual [1] (setting [6]).
Taken in the same sequence, the figures for `O=C(NC1=CC(=O)[C@@H]2O[C@@H]2[C@@H]1O)c1ccccc1O` (library stock concentration (final ~1000-fold dilution): 10 mM) were 0.954, 0.718, 0.356 and 0.314.
Take `O=C(NC1=CC(=O)[C@@H]2O[C@@H]2[C@@H]1O)c1ccccc1O`: the “NF-kB SEAP reporter activity” value in the test with RAW-Dual [2] (setting [7]) worked out at 0.849; in the test with RAW-Dual [2] (setting [8]) it was 0.949.
Taken in the same sequence, the figures for `CS(=O)(=O)O.O=C(OC1CC2CC3CC(C1)N2CC3=O)c1c[nH]c2ccccc12` (stereo not given) were 0.712 and 0.75.
For the molecule `CS(=O)(=O)O.O=C(OC1CC2CC3CC(C1)N2CC3=O)c1c[nH]c2ccccc12` (stereo not given) (library stock concentration (final ~1000-fold dilution): 10 mM), the “NF-kB SEAP reporter activity” value turned out to be 0.646 in the test with RAW-Dual [1] (agonist: LPS (TLR4) 0.1 ug/mL), 0.571 with RAW-Dual [1] (setting [4]), 0.906 in the test on RAW-Dual [1] (setting [5]) and 0.497 in the test on RAW-Dual [1] (setting [6]).
On to `CCNC(=O)C#Cc1ccc2c(c1)NC(=O)/C2=C(\Nc1ccc(CN(C)C)cc1)c1ccccc1`, for which the “NF-kB SEAP reporter activity” value in the test with RAW-Dual [2] (setting [9]) was found to be 0.134; in the test on RAW-Dual [2] (setting [10]), 0.297.
For the molecule `CCNC(=O)C#Cc1ccc2c(c1)NC(=O)/C2=C(\Nc1ccc(CN(C)C)cc1)c1ccccc1` (library stock concentration (final ~1000-fold dilution): 10 mM), the “NF-kB SEAP reporter activity” value turned out to be 0.241 in the test on RAW-Dual [3] (agonist: LPS (TLR4) 0.1 ug/mL), 0.173 with RAW-Dual [3] (setting [4]), 0.074 in the test on RAW-Dual [3] (setting [5]) and 0.121 in the test on RAW-Dual [3] (setting [6]).
For `C=CC(=O)Nc1cccc(Nc2nc(Nc3ccc(OCCOC)cc3)ncc2F)c1`, the “NF-kB SEAP reporter activity” value amounted to 1.11 in the test with RAW-Dual [2] (setting [7]) and 1.69 with RAW-Dual [2] (setting [8]).
Turning to `C=CC(=O)Nc1cccc(Nc2nc(Nc3ccc(OCCOC)cc3)ncc2F)c1` (library stock concentration (final ~1000-fold dilution): 10 mM), the “NF-kB SEAP reporter activity” value with RAW-Dual [1] (agonist: LPS (TLR4) 0.1 ug/mL) stood at 1.12; in the test with RAW-Dual [1] (setting [4]), 0.8; in the test with RAW-Dual [1] (setting [5]), 0.545; with RAW-Dual [1] (setting [6]), 0.672.
For `CCN(CC)CCOc1ccc(Nc2ncc3cc(-c4c(Cl)cccc4Cl)c(=O)n(C)c3n2)cc1`, the “NF-kB SEAP reporter activity” value in the test with RAW-Dual [2] (setting [9]) was determined as 0.492; in the test with RAW-Dual [2] (setting [10]) it was 0.332.
As to `C=CCn1c(=O)c2cnc(Nc3ccc(N4CCN(C)CC4)cc3)nc2n1-c1cccc(C(C)(C)O)n1`, the “NF-kB SEAP reporter activity” value in the test with RAW-Dual [2] (setting [9]) came out at 1.14; in the test on RAW-Dual [2] (setting [10]), 0.798.
On the same counts, the results for `Cc1cnc(Nc2ccc(OCCN3CCCC3)cc2)nc1Nc1cccc(S(=O)(=O)NC(C)(C)C)c1` are 3.13 and 2.73.
As for `Cc1cnc(Nc2ccc(N3CCN(C)CC3)cc2)nc1Nc1cccc(S(=O)(=O)NC(C)(C)C)c1`, the figures for the “NF-kB SEAP reporter activity” value in the test with RAW-Dual [2] (setting [7]) and in the test with RAW-Dual [2] (setting [8]) were 1.01 and 0.945, respectively.
As for `Cc1cnc(Nc2ccc(N3CCN(C)CC3)cc2)nc1Nc1cccc(S(=O)(=O)NC(C)(C)C)c1` (library stock concentration (final ~1000-fold dilution): 10 mM), the “NF-kB SEAP reporter activity” value in the test on RAW-Dual [1] (agonist: LPS (TLR4) 0.1 ug/mL) stood at 7; with RAW-Dual [1] (setting [4]), 0.913; in the test on RAW-Dual [1] (setting [5]), 2.15; in the test on RAW-Dual [1] (setting [6]) it was 0.84.
`CCN(CC)CCOc1ccc(Nc2ncc3cc(-c4c(Cl)cccc4Cl)c(=O)n(C)c3n2)cc1` (library stock concentration (final ~1000-fold dilution): 10 mM): the “NF-kB SEAP reporter activity” value in the test on RAW-Dual [3] (agonist: LPS (TLR4) 0.1 ug/mL) worked out at 0.238; in the test on RAW-Dual [3] (setting [4]), 0.236; in the test with RAW-Dual [3] (setting [5]), 0.0747; in the test on RAW-Dual [3] (setting [6]), 0.145.
Regarding `C=CC(=O)Nc1cccc(Sc2nc(Nc3ccc(N4CCN(C)CC4)cc3)ncc2Cl)c1` (library stock concentration (final ~1000-fold dilution): 10 mM), the “NF-kB SEAP reporter activity” value stood at 0.254 in the test on RAW-Dual [1] (agonist: LPS (TLR4) 0.1 ug/mL), 0.205 in the test on RAW-Dual [1] (setting [4]), 0.0814 in the test on RAW-Dual [1] (setting [5]) and 0.268 in the test on RAW-Dual [1] (setting [6]).
Take `Cc1cnc(Nc2ccc(OCCN3CCCC3)cc2)nc1Nc1cccc(S(=O)(=O)NC(C)(C)C)c1` (library stock concentration (final ~1000-fold dilution): 10 mM): the “NF-kB SEAP reporter activity” value was 4.34 in the test with RAW-Dual [3] (agonist: LPS (TLR4) 0.1 ug/mL), 1.22 with RAW-Dual [3] (setting [4]), 2.05 in the test with RAW-Dual [3] (setting [5]) and 3.55 with RAW-Dual [3] (setting [6]).
For `C=CCn1c(=O)c2cnc(Nc3ccc(N4CCN(C)CC4)cc3)nc2n1-c1cccc(C(C)(C)O)n1` (library stock concentration (final ~1000-fold dilution): 10 mM), the “NF-kB SEAP reporter activity” value in the test on RAW-Dual [3] (agonist: LPS (TLR4) 0.1 ug/mL) is 0.933; in the test with RAW-Dual [3] (setting [4]), 0.203; in the test on RAW-Dual [3] (setting [5]) it was 0.914; in the test on RAW-Dual [3] (setting [6]), 1.07.
Regarding `C=CC(=O)Nc1cccc(Sc2nc(Nc3ccc(N4CCN(C)CC4)cc3)ncc2Cl)c1`, the “NF-kB SEAP reporter activity” value turned out to be 0.33 with RAW-Dual [2] (setting [7]) and 0.408 with RAW-Dual [2] (setting [8]).
